Compound activity deposited in PubChem by several laboratories.
Only some compounds are listed: those with a hit (about 1.7% of all), similar ones and a draw of the others.
CCHF vOTU inh-1: CCHFV vOTU protease inhibitors, primary screen, biochemical, Pep-AMC substrate, fluorescence | Crimean-Congo hemorrhagic fever virus L polyprotein viral ovarian tumor (vOTU) protease … | AID 651958, 2012 | actives 0.55% (n = 370,000) | inhibition, % at 11.5 µM; also: 0% = vehicle wells with enzyme and 100% = no enzyme wells
ugtP null kill: growth inhibition of ugtP-null S. aureus, primary screen, RN4220 ugtP deletion, OD600; 16 h; growth inhibition, % (test concentration not listed); actives 0.54% (n = 330,000); AID 1259309, 2017; in the data active = growth inhibition above about 68%;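 also: plate controls were untreated wells for no effect and antibiotic for full effect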
Sa RN4220 lethal: growth inhibition of S. aureus RN4220, primary screen, OD600 | AID 1259311, 2017 | inhibition, % (no concentration beside the values) | actives 0.33% (n = 330,000) | 16 h; in the data active = inhibition above about 85%;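 also: plate controls were untreated cells for no effect and reference antibiotic for full effect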
Mtb hypoxia inh: PubChem AID 1159583; M. tuberculosis hypoxia-regulated fluorescent reporter, fluorescence; fluorescence inhibition, % (test concentration not listed); actives 0.1% (n = 300,000); in the data active = fluorescence inhibition mostly above about 23%, no sharp cut-off; inactive = mostly below about 17%
BH1578 lux ind: inducers of Vibrio cholerae quorum light production without autoinducers, primary screen, BH1578 luxS cqsA deficient, single point; V. cholerae BH1578 lux reporter, luminescence, 6 h; activation, % at 18.7 µM; actives 0.16% (n = 350,000); AID 588436, 2011; in the data active = activation mostly above about 9.7%, no sharp cut-off
PfHsp40 yeast: rescue of yeast from PfHsp40 toxicity, primary screen, S. cerevisiae, ATP luminescence; S. cerevisiae expressing PfHsp40, growth rescue; growth rescue, % at 12.5 µM; actives 0.68% (n = 340,000); AID 504582, 2011; in the data active = growth rescue above about 28%, passing the limit was not always enough;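 also: yeast W303a lacking pdr1 and pdr3 grown in galactose medium; growth measured after three days at 30 °C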
CCHF vOTU inh-2: CCHFV vOTU protease inhibitors, confirmation, biochemical, Pep-AMC substrate, fluorescence | shares compounds with CCHF vOTU inh-1 | Recombinant CCHFV vOTU | inhibition, % at 11.5 µM | actives 17% (n = 1,900) | AID 686976, 2013
The depositor's hits bear a star; i = inactive; · = no result given. Rule as the data show it, unless noted: active = inhibition above about 30%; inactive = the rest.

SMILES	CCHF vOTU inh-1	ugtP null kill	Sa RN4220 lethal	Mtb hypoxia inh	BH1578 lux ind	PfHsp40 yeast	CCHF vOTU inh-2
CC(=O)c1sc(NN=Cc2cccc(Br)c2)nc1C	·	-9	-2	12	·	·	·
COC(=O)c1ccc(C=Nn2cnnc2)cc1	·	-3	3	-3	·	·	·
O=C(CCn1c(=S)oc2ccccc21)NC1CCCCCCC1	32*	9	5	-8	-1	2	-13
Oc1ccc(C=NNc2nn3cnnc3c3ccccc23)cc1	·	0	3	8	·	·	·
CC1=Nc2ccccc2/C1=C/c1sc(=S)n(-c2cccc(C(=O)O)c2)c1O	36*	10	14	-10	-3	-1	26
CC(=O)Oc1ccc(/C=C2/C(=O)N(c3ccccc3)N=C2C)cc1	103*	·	·	·	-2	0	-12
CC(=NOCC(=O)O)c1ccc(Cl)cc1	·	6	4	-11	·	·	·
CC(C(=O)Nc1nc(-c2ccc(F)c(F)c2)cs1)N1C(=O)C2CC=CCC2C1=O (stereo not given)	31*	3	17	5	i	6	-8
C[C@@]12CCC=CC1C(c1ccc3ccccc3c1)N(Cc1ccccc1)C2=O (stereo not given in full)	·	5	0	-3	·	·	·
CC(=O)Nc1ccc(Nc2nc3ccccc3nc2NS(=O)(=O)c2ccc(Cl)c([N+](=O)[O-])c2)cc1	32*	6	9	5	1	-2	15
O=C(CCC(=O)Nc1ccccc1)NN=Cc1ccccc1F	·	6	3	4	·	·	·
CCC(=O)N1CCCC(C)(C(=O)Nc2ccc(OC(F)F)cc2)C1 (stereo not given)	31*	·	·	·	-1	·	-18
COc1cc(C(=O)c2nccc3cc(OC)c(OC)cc23)c([N+](=O)[O-])cc1OC	103*	3	5	9	2	1	72*
CCOc1ccc(C=CC2=CC(C)(C)NC(=S)N2)cc1	·	5	6	-3	·	·	·
CN1C(=O)C(=Cc2ccc(N3CCCCCC3)o2)C(=O)N(C)C1=S	8	-3	2	·	-1	3	·
Cc1ccn2c(NC3CCCC3)c(-c3ccncc3)nc2c1	-8	5	6	3	1	3	·
CCCCCCCCN1C(=O)[C@@H](CC(=O)N2CCCCC2)C[C@@]2(C(=O)OC)C1=C[C@H](C(C)C)O[C@@H]2C1CC1	32*	·	·	·	·	·	8
O=C(ON=Cc1ccc(Br)cc1)c1ccc(F)cc1	·	3	8	4	·	·	·
CCCc1nc2c(=O)n(C)c(=O)nc-2n(C)n1	113*	25	38	15	0	125*	94*
CCN1/C(=C2\SC(=S)N(Cc3ccccc3)C2=O)Sc2ccccc21	8	-7	-3	-5	0	-1	·
O=c1c(O)c(-c2ccc(O)c(O)c2)oc2cc(O)cc(O)c12	32*	5	41	2	i	2	-6
O=C(CCN1C(=O)c2cccc3cccc(c23)C1=O)N1CCOCC1	-1	2	4	12	i	0	·
Cc1cc(C(=O)N/N=C/c2cccs2)n[nH]1	-1	·	·	·	i	-1	·
O=C(Cn1nnc2ccccc21)NN=Cc1ccco1	·	-1	7	3	·	·	·
COc1cc(NCCCCCCN)c2ncccc2c1OC	102*	-5	5	16	·	1	94*
SMILES	CCHF vOTU inh-1	ugtP null kill	Sa RN4220 lethal	Mtb hypoxia inh	BH1578 lux ind	PfHsp40 yeast	CCHF vOTU inh-2
C[C@H](N)C(=O)NC[C@H]1O[C@@H](n2cnc3c(N)ncnc32)[C@H](O)[C@@H]1O	2	-3	3	-9	2	-2	·
O=c1ccc2cc3c([nH]c4ccc(Br)cc43)oc-2c1O	32*	0	8	·	0	228*	9
COC(=O)COc1ccc(S(=O)(=O)NC2CCCCCC2)cc1	55*	13	4	-3	5	6	-17
COc1ccccc1CN1C(CC(=O)O)c2ccccc2S1(=O)=O (stereo not given)	·	5	6	2	·	·	·
Cc1cc(C(=O)NN=Cc2ccc(N(C)C)o2)cs1	·	1	0	-1	·	·	·
COc1cc(NCCCCC(C)N)c2nccc(C)c2c1 (stereo not given)	57*	·	·	·	i	·	45*
CCn1c(SCC(=O)Nc2ccccc2)nnc1-c1cccs1	-14	-1	4	1	0	0	·
CCCCOc1ccc(C(=O)N/C(=C/C=C/c2ccccc2)C(=O)O)cc1	29	9	8	9	-1	0	·
CCOc1ccc(/C=C/C(=O)Nc2ccccc2C(F)(F)F)cc1	30*	9	7	1	0	1	-13
COc1cc(Br)c(C(=O)c2nccc3cc(OC)c(OC)cc23)cc1OC	111*	·	·	·	2	1	90*
COc1ccc(C(C[N+](=O)[O-])c2c(C)[nH]n(-c3ccccc3)c2=O)cc1 (stereo not given)	100*	2	5	18	i	5	31*
COC(=O)c1ccc(N=NNc2ccc(C(=O)OC)cc2)cc1	33*	2	9	14	0	1	-9
O=C1c2ccccc2C(=O)C12OC2c1cccc2ccccc12 (stereo not given)	87*	·	·	·	0	0	48*
CC(=O)Nc1ccc(S(=O)(=O)/N=C2\C(=O)c3ccccc3C([O-])=C2n2cc[n+](-c3ccccn3)c2)cc1	68*	0	2	-5	4	-1	58*
C[C@@]12C(=O)Nc3ccc(F)cc3C(=O)N1[C@H]1c3cc(Cl)ccc3OC[C@@H]1[C@@H]2c1ccccc1	-4	·	·	·	i	1	·
